Calls of active or inactive are those of the source.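 Rule for the calls: active = compound restoring hERG potassium channel current, after block by a reference inhibitor, at any concentration tried; inactive = no current restored at any concentration tried.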
biological target: Voltage-gated inwardly rectifying potassium channel KCNH2 (Homo sapiens) (UniProt Q12809); test: concentration dependence of hERG rescue from dofetilide, dose response, manual patch clamp, HEK293 cells (AID 2638); conditions: tail current; current remaining: measured here: rescue from 100 nM dofetilide block, at 50 µM, stronger effect = higher value unless noted; series mostly up to 100 µM
Sequence (Q12809 whole entry, looked up): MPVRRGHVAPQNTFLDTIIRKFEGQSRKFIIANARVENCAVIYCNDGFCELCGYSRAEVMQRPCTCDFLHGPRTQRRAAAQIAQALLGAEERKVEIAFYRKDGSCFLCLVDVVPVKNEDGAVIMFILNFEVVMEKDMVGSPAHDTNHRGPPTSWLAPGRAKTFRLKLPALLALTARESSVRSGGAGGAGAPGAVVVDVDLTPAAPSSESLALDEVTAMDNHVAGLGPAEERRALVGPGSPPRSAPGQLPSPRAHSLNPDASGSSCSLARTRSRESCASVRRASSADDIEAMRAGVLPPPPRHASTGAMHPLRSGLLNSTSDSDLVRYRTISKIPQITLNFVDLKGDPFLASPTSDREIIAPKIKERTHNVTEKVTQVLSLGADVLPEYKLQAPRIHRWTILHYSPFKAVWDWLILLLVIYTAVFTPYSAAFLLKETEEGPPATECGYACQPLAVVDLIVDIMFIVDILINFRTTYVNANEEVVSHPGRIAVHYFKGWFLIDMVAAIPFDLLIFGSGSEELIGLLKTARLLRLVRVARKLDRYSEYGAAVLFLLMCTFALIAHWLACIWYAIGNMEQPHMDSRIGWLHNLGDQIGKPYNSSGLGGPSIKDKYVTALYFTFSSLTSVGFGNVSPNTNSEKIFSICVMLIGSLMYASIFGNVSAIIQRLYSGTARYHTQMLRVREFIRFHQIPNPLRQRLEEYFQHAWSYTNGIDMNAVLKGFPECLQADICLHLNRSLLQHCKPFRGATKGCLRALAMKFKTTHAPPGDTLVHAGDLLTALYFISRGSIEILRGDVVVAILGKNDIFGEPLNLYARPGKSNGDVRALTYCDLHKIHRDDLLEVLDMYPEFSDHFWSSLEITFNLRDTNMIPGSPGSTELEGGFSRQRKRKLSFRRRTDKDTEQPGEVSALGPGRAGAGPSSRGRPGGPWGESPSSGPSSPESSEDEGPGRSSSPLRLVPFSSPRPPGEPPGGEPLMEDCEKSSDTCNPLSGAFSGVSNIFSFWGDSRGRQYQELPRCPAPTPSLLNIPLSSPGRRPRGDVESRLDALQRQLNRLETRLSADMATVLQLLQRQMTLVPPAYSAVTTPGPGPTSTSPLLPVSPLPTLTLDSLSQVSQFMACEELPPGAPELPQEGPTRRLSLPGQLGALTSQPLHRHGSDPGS

Row | SMILES | current remaining | outcome
1 | O=C(O)c1cc(Cl)ccc1Nc1nc2cc(Cl)ccc2o1 | 4.15% | 
2 | CCC1CCCCN1C(=S)NC(=O)c1cccs1 (centres undefined) | 46.5% [measured here: rescue from 100 nM dofetilide block, at 10 µM, stronger effect = higher value] | 
3 | O=C(COc1ccc2ccccc2c1Br)Nc1cccnc1 | 1% | inactive
